Experimental findings from PubChem BioAssay are described below.

In general, inhibition refers to the relative decrease from the control value, in per cent.

Inconclusive results are not listed. Some of the results follow. Active and inactive are the calls of the source. Cut-off read from the data, not from the text of the source, unless noted: active = response below about 74% or above about 130%; inactive = in between.

A short description of test [1]: yeast TOR pathway RPL19A-GFP modulators, primary screen, cell-based, S. cerevisiae, multiplex flow cytometry (AID 1862; in the data active = percent of DMSO control GFP below about 86%;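 note: lower values mimic rapamycin by blocking the RPL19A rise seen in DMSO cells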). Conditions: S. cerevisiae RPL19A-GFP strain, flow cytometry fluorescence, 3 h; at 10 µM; stronger effect = lower value. Background: A flow cytometer gives signals particle by particle.
Test [2] in a line: modulators of MEP2-GFP levels in yeast, primary screen, S. cerevisiae, multiplex flow cytometry (AID 1867;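 active = GFP response, as percent of the DMSO control, above the screen-wide mean plus 3 SD, about 139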;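 note: median GFP channel fluorescence of barcode-gated MEP2-GFP cells measured by flow cytometry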). Conditions: S. cerevisiae MEP2-GFP strain, 3 h, at 10 µM, stronger effect = higher value, 100% means same as DMSO wells.
Test [3] in a line: modulators of CIT2-GFP expression in yeast, primary screen, S. cerevisiae, GFP fusion, multiplex flow cytometry (AID 1870;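 active = percent response above a set limit, the screen-wide mean plus 3 SD, cut at about 130% in these data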;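 note: barcoded CIT2-GFP strain pooled with four other GFP strains with rapamycin as positive control; median GFP fluorescence per well over plate mean of DMSO wells so 100% = DMSO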). Particulars: 3 h, at 10 µM, stronger effect = higher value.
Test [4] in a line: modulators of LAP4-GFP expression in yeast, primary screen, S. cerevisiae, multiplex flow cytometry (AID 1873;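 active = GFP signal, as percent of the solvent control, above the screen mean plus 3 SD, about 149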). Particulars: 3 h, at 10 µM, stronger effect = higher value.
The nature of test [5]: modulators of AGP1-GFP expression in yeast TOR pathway, primary screen, cell-based, multiplex flow cytometry, S. cerevisiae (AID 1887;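 active = GFP signal above the screen-wide mean plus 3 SD, that is over about 124.5% of the solvent control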;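 note: AGP1-GFP fusion strain of S. cerevisiae within a five-strain barcoded multiplex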). Particulars: 3 h, at 10 µM, stronger effect = higher value.
Test [6] can be described thus: RPL19A-GFP modulators, yeast TOR pathway, confirmation, cell-based, S. cerevisiae, flow cytometry, cherry picks, mother/daughter gates (AID 2270;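 active = GFP response below 50% of the DMSO control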). Particulars: S. cerevisiae RPL19A-GFP strain, 3 h, at 10 µM, stronger effect = lower value, 100 = same GFP as DMSO wells.
A short description of test [7]: LAP4-GFP expression modulators in yeast, confirmation, cell-based, cherry picks, flow cytometry, mother/daughter gates (AID 2271;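 active = GFP response above 150% of the DMSO control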;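 note: ratio of sample to DMSO plate mean so 100% equals DMSO level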). Conditions: S. cerevisiae LAP4-GFP strain, 3 h, at 10 µM, stronger effect = higher value, 100 means same as DMSO control.
Test [8] is described as follows: modulators of MEP2-GFP levels in yeast, confirmation, S. cerevisiae, flow cytometry GFP, cherry picks (AID 2272;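 active = GFP response above 150% of the DMSO control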;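 note: ratio of well signal to plate DMSO mean so 100% equals DMSO level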). Particulars: S. cerevisiae MEP2-GFP strain, 3 h, at 10 µM, stronger effect = higher value.
Test [9] is described as follows: modulators of CIT2-GFP expression in yeast, confirmation, S. cerevisiae, GFP fusion, cherry picks, mother/daughter gates (AID 2274;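 active = GFP response above 150% of the DMSO level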). Conditions: S. cerevisiae CIT2-GFP strain, flow cytometry, 3 h, at 10 µM, stronger effect = higher value.
A short description of test [10]: inhibitors of CD8+ T cell-vesicle binding, pilot screen, LFA-1/ICAM-1 modulator project, MLPCN validation set, flow cytometry (AID 2523;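 active = response below a set limit, under 55% cells CD8-positive and vesicle-bound, and CD8 cells' 90th-percentile brightness under 279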;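 for vesicle binding response: mean PE anti-B7-1 fluorescence of CD8+ cells relative to row control; 100% = QL9-loaded vesicles with DMSO vehicle in the same plate row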). Conditions: 2C mouse CD8+ T cells, at 7 µM, stronger effect = lower value; double positive events: measured here: CD8+/vesicle+ event percentage.
Test [11] in a line: disruption of biotin probe capture by avidin, counter-screen for RGS protein interaction modulators, biochemical, flow cytometry, bead-based (AID 1783;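 active = inhibition above 50%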;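 note: median green fluorescence of gated singlet beads compared with DMSO control wells; 0% = DMSO wells and 100% = complete loss of bead fluorescence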). Particulars: streptavidin beads, fluorescein-biotin binding; at 10 µM, stronger effect = higher value.
The target of test [12] is Guanine nucleotide-binding protein G(o) subunit alpha (Homo sapiens) (UniProt P09471). Put plainly: RGS8-Galphao binding modulators, confirmation, biochemical, multiplexed bead flow cytometry, single concentration (AID 1836; in the data active = binding response below about 72% or above about 130%; inactive = in between;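 note: Galphao activated as GDP AlF4 complex before binding bead RGS8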). Conditions: bead-based flow cytometry RGS8-Galphao binding, fluorescence; at 10 µM; actives lie on both sides.
Sequence of Guanine nucleotide-binding protein G(o) subunit alpha (Homo sapiens) (P09471 whole entry, looked up): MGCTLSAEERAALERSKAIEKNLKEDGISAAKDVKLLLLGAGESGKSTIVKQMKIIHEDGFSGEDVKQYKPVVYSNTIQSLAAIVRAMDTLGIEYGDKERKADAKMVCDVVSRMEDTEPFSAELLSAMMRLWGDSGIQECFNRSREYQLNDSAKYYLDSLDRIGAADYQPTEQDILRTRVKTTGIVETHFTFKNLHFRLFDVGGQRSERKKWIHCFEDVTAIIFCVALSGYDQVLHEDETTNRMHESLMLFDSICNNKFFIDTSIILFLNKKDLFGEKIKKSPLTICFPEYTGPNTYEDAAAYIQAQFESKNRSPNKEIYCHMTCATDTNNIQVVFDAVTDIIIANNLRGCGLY
Test [13] shares this target. Nature of the test: RGS7-Galphao binding modulators, confirmation, biochemical, multiplexed bead flow cytometry, single concentration (AID 1837; in the data active = response below about 75% or above about 130%; inactive = in between;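 note: fluorescent Galphao activated with GDP and aluminum fluoride binding bead-coupled RGS7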). Conditions: bead-based flow cytometry RGS7-Galphao binding; at 10 µM; actives lie on both sides.
Test [14] addresses Regulator of G-protein signaling 16 (Homo sapiens) + Guanine nucleotide-binding protein G(o) subunit alpha (Homo sapiens) (UniProt O15492+P09471). Nature of the test: modulators of RGS16-Galphao protein binding, confirmation, biochemical, single concentration, multiplexed bead flow cytometry (AID 1838).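 Note: Galphao activated as the GDP aluminium fluoride complex binding bead-coupled RGS16.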 Particulars: bead-based flow cytometry, at 10 µM, actives lie on both sides.

For test [15], the target named is Guanine nucleotide-binding protein G(o) subunit alpha (Homo sapiens) (UniProt P09471). Put plainly: modulators of RGS4-Galphao protein binding, confirmation, biochemical, single concentration, multiplexed bead flow cytometry (AID 1840; in the data active = binding response below about 74% or above about 130%; inactive = in between). Conditions: at 10 µM, actives lie on both sides.
The target in test [16] is Guanine nucleotide-binding protein G(o) subunit alpha (Homo sapiens) + Regulator of G-protein signaling 19 (Homo sapiens) (UniProt P09471+P49795). Nature of the test: regulators of RGS19-Galphao binding, confirmation, biochemical, single point, multiplexed bead flow cytometry (AID 1841; in the data active = response below about 50% or above about 160%; inactive = in between;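 note: 100% = no compound control and 0% = blank background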). Particulars: bead-based flow cytometry RGS19-Galphao binding; at 10 µM; actives lie on both sides.
Sequence of Guanine nucleotide-binding protein G(o) subunit alpha (Homo sapiens) + Regulator of G-protein signaling 19 (Homo sapiens) (P09471 whole entry, looked up): as above
Sequence of Guanine nucleotide-binding protein G(o) subunit alpha (Homo sapiens) + Regulator of G-protein signaling 19 (Homo sapiens) (P49795 whole entry, looked up): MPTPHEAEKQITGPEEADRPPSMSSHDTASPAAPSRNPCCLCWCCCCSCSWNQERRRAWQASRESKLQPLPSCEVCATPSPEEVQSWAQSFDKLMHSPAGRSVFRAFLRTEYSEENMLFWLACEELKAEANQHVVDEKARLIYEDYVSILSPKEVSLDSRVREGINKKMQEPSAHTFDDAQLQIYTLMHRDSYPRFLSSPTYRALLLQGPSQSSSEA

Test [17] concerns the target Regulator of G-protein signaling 16 (Homo sapiens) (UniProt O15492). Nature of the test: modulators of RGS–Galpha-o binding, primary screen, biochemical, multiplexed beads, flow cytometry, RGS4/7/8/16/19 (AID 1504).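 Note: fluorescently labeled Galpha-o bound to GDP with aluminium fluoride binding biotinylated RGS beads.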 Particulars: multiplexed bead flow cytometry, measured here: RGS16 interaction, at 10 µM.
Test [18] deals with Regulator of G-protein signaling 19 (Homo sapiens) (UniProt P49795). The description is as above. Conditions: multiplexed bead flow cytometry, measured here: RGS19 interaction, at 10 µM.
The target of test [19] is Regulator of G-protein signaling 7 (Homo sapiens) (UniProt P49802). The description is as above. Particulars: multiplexed bead flow cytometry, measured here: RGS7 interaction, at 10 µM.
Test [20] has as its target Regulator of G-protein signaling 8 (Homo sapiens) (UniProt P57771). The test is described as above. Particulars: multiplexed bead flow cytometry, measured here: RGS8 interaction, at 10 µM.
[21] abbreviates: measured here: daughter cell gate.
Where [22] appears, read: measured here: mother cell gate.
The mark [23] stands for this setting: measured here: daughter cell gate response.
[24] abbreviates: measured here: mother cell gate response.

Sequence of Regulator of G-protein signaling 16 (Homo sapiens) + Guanine nucleotide-binding protein G(o) subunit alpha (Homo sapiens) (O15492 whole entry, looked up): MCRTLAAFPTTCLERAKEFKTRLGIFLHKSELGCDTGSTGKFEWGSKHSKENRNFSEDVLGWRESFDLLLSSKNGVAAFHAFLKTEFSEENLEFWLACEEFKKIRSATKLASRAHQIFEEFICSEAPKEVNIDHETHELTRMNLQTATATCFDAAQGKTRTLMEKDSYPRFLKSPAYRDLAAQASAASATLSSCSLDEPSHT
Sequence of Regulator of G-protein signaling 16 (Homo sapiens) + Guanine nucleotide-binding protein G(o) subunit alpha (Homo sapiens) (P09471 whole entry, looked up): as the sequence (P09471 whole entry, looked up) above

With `O=[N+]([O-])c1cccc2cn[nH]c12`, the percent of DMSO control GFP in test [1] is 94.4% (inactive). The GFP response vs DMSO in [2] was 155% (active); in test [4], 91.3% (inactive); in [6], 97.3% (inactive); in test [6] (setting [21]), 96.4%; in [6] (setting [22]), 95.2%; in [8] it was 106% (inactive). Moreover, the percent response of DMSO control in test [3] is 114% (inactive). The GFP response, % of DMSO is 94.2% (inactive) in test [5], 103% (inactive) in test [9], 101% in [9] (setting [21]) and 103% in test [9] (setting [22]). For the same compound, the GFP response relative to DMSO in test [7] was 98.9% (inactive); in test [7] (setting [23]), 97.5%; in test [7] (setting [24]) it was 99.5%. The compound further gave a double positive events in test [10] of 51.9%. For the same compound, the vesicle binding response in [10] is 56% (active).
`Cc1c(Br)cc(C(=O)N2CCCCCC2)c(C)c1C`: the inhibition in test [11] was -0.3% (inactive). Moreover, the binding response (% of control) in test [12] and in test [15] was 102% (inactive) throughout. Moreover, the response (percent of control binding) in test [13] is 102% (inactive); in test [16], 104% (inactive). Also, in test [14], the response (% of control binding) was 102% (inactive).
`Cc1ccc(S(=O)(=O)NCC(=O)OCC(=O)N2CCc3ccccc32)cc1` showed an RGS16–Galpha-o binding response in test [17] of 604%. Moreover, the RGS19–Galpha-o binding response in test [18] was 93.8%. In test [19], this compound displayed an RGS7–Galpha-o binding response of 139%. Besides, the RGS8–Galpha-o binding response in test [20] was determined as 117%. Further, the inhibition in test [11] is -1.7% (inactive). In addition, the binding response (% of control) in test [12] was 102% (inactive); in test [15], 99.7% (inactive). Also, the response (percent of control binding) in test [13] is 99.5% (inactive); in test [16], 97.4% (inactive). Further, the response (% of control binding) in test [14] is 98.9% (inactive).
Regarding `CC(=O)CSc1ncnc2c1cnn2-c1ccccc1`, the percent of DMSO control GFP in test [1] is 90.6% (inactive). Also, the GFP response vs DMSO in test [2] is 116% (inactive); in test [4] it was 77.6% (inactive); in test [6], 100% (inactive); in test [6] (setting [21]), 97.6%; in [6] (setting [22]), 100%; in test [8], 99% (inactive). In [3], the percent response of DMSO control is 92.6% (inactive). The GFP response, % of DMSO was 87.3% (inactive) in [5], 93% (inactive) in [9], 92% in test [9] (setting [21]) and 91.9% in test [9] (setting [22]). Also, the GFP response relative to DMSO in test [7] was 106% (inactive); in test [7] (setting [23]), 101%; in test [7] (setting [24]) it was 106%. Further, the double positive events in test [10] was 57.9%. Besides, the vesicle binding response in test [10] was 221% (inactive).
On to `Cc1cccc(S(=O)(=O)CC(=O)Nc2nc(-c3ccccc3)cs2)c1`, for which the RGS16–Galpha-o binding response in test [17] was determined as 239%. For the same compound, the RGS19–Galpha-o binding response in test [18] worked out at 101%. Further, in [19], the RGS7–Galpha-o binding response turned out to be 130%. Further, the RGS8–Galpha-o binding response in test [20] is 118%. The inhibition in test [11] is 1.7% (inactive). Also, the binding response (% of control) in test [12] was 101% (inactive); in test [15] it was 103% (inactive). In addition, the response (percent of control binding) in test [13] is 106% (inactive); in test [16] it was 105% (inactive). Also, the response (% of control binding) in test [14] was 98.5% (inactive).
On to `Cc1ncoc1C(=O)NCCC(c1ccccc1)c1ccccc1`, for which the inhibition in test [11] was 0.1% (inactive). Besides, the binding response (% of control) in test [12] is 101% (inactive); in [15], 103% (inactive). Besides, the response (percent of control binding) in test [13] was 110% (inactive); in test [16], 111% (inactive). Further, the response (% of control binding) in test [14] is 101% (inactive).
Compound `FC(F)Oc1ccccc1C1CC(c2ccc(Br)s2)Nc2ncnn21` (stereo unspecified) yielded an RGS16–Galpha-o binding response in test [17] of 215%. Also, in test [18], the RGS19–Galpha-o binding response was -1720%. The compound further displayed an RGS7–Galpha-o binding response in [19] of 163%. Further, the RGS8–Galpha-o binding response in [20] came to 111%. Besides, in [11], the inhibition is 2.6% (inactive). Further, the binding response (% of control) in test [12] was 99.3% (inactive); in test [15] it was 95.9% (inactive). Further, the figures for the response (percent of control binding) in test [13] and in [16] were 98% (inactive) and 96% (inactive), respectively. Also, in test [14], the response (% of control binding) is 97.2% (inactive).
